Bioassay records as filed in PubChem BioAssay.
PGK inhibitor: T. brucei PGK inhibition; PGK/GAPDH coupled, Kinase-Glo luminescence, 60 min; Potency, µM (top dose mostly 57.5 µM), for inactives: top-dose activity change, negative = inhibition, hits mostly inhibitors; actives 0.043% (n = 380,000); AID 602233; also: potency is read from the fitted curve at half-maximal effect; nearly all actives have a fitted effect of over 60% in size
Target sequence (P07378 whole entry, looked up): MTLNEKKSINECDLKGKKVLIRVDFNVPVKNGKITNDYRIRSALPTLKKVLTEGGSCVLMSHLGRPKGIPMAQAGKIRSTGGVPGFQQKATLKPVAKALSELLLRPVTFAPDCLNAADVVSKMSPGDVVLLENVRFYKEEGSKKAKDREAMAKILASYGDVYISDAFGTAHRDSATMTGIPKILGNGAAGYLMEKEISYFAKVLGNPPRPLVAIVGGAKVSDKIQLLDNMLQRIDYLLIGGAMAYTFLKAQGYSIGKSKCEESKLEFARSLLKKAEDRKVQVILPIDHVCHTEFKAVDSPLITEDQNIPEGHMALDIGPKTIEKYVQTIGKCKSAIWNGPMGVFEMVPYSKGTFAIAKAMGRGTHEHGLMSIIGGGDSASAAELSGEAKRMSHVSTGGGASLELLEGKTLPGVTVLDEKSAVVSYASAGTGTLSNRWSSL
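Luminescent ATP detection (Kinase-Glo Plus) follows a 60-minute room-temperature incubation, with wells lacking PGK as controls. Buffer: 100 mM TEA (pH 7.6), 5 mM MgCl2, 0.01% Tween-20. Coupling enzyme GAPDH (100 nM final) supplies unstable 1,3-BPG in-well.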
KCNH2 WT inh: blocks the wildtype human KCNH2 potassium channel | Q12809 | U2OS, BacMam KCNH2, thallium flux FluxOr; hits give low values | activity change, % at 1.84 µM | actives 0.37% (n = 340,000) | AID 720551;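 active = maximum activity change below -70%; inconclusive = maximum activity change between -70% and -50%; inactive = maximum activity change above -50%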
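U2OS cells transduced with wild-type KCNH2 virus are loaded with FluxOr dye for 45 min, and thallium flux is measured in kinetic reads before and after stimulation buffer. Rate constants are normalized to DMSO controls.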
Pin1 inhibitor: inhibitors of human Pin1; actives 0.009% (n = 390,000); Potency, µM (doses to about 115 µM), for inactives: top-dose activity, negative = inhibition, hits mostly inhibitors; Pin1 FP peptide displacement, HiFluor488, 10 min; Q13526; AID 504891; active = well fitted inhibition curve with a large enough effect in the polarisation, with a control signal flat, not every such curve was filed as active; inconclusive = small, poorly fitted or top-dose-only effect, or effect the other way, or a change in a side signal; inactive = no such curve, though single readings can be large or run the other way; the % refers to the polarisation; also: potency is read from the fitted curve at half-maximal effect
RGS4 inh: blocks human RGS4-accelerated GTP hydrolysis; Transcreener GDP fluorescence polarization, RGS4-accelerated GTP hydrolysis; Potency, µM (highest dose often 114 µM), without a hit: top-dose activity change, negative = inhibition, most hits filed as inhibitors; P49798; actives 0.039% (n = 390,000); AID 504845; also: potency is read from the fitted curve at half-maximal effect; nearly all actives have a fitted effect of over 75% in size
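MLSMR compounds (23 nl, pin-transferred) preincubated 10 min at room temperature with a 500nM (2x) first reagent, then RGS4 at 900nM (2x) plus Transcreener GDP mix added; fluorescence polarization (620/688 nm) read before and after 90 min at 30 °C.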
GCN5L2 inh: GCN5L2 (KAT2A) acetyltransferase inhibition; Potency, µM (top dose mostly 58.9 µM), inactives show at the top dose activity change, negative = inhibition, actives largely listed as inhibitors; AID 504327; Q92830; GCN5L2 HAT assay, ThioGlo1 CoA-SH fluorescence; actives 0.21% (n = 390,000); also: potency is read from the fitted curve at half-maximal effect
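GCN5L2 (20 nM) in 50mM HEPES pH 7.5, 0.1mM EDTA, 0.01% Tween-20 preincubated 15 min with compounds at room temperature. Reaction started with H3(1-25) 75uM, acetyl-CoA 70uM, ThioGlo1 50uM; CoA-thiol fluorescence (Ex340/Em540) read at 0 and 20 min.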
KCNH2 3.1 block: KCNH2 3.1 (human) potassium channel inhibition; U2OS KCNH2 3.1, thallium flux FluxOr; hits give low values; activity change, % (tested at about 1.8 µM); actives 0.95% (n = 340,000); AID 720553;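 active = maximum activity change below -70%; inconclusive = maximum activity change from -70% to -50%; inactive = maximum activity change above -50%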;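 also: thallium influx rate constant from kinetic fluorescence after stimulation buffer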
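FluxOr-based Tl+ influx in U2OS cells transduced with KCNH2 3.1 virus; rate constants normalized to DMSO controls.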
Numbers without * were called inactive; [ ] = dose if it differs, or a comment. This is a sample that favours compounds with a hit; in the whole collection about 1.2% have one here. Unless noted, calls follow the shape of the dose curve; as a rule, active = well fitted curve in the direction sought with a large enough effect; inconclusive = small, poorly fitted or top-dose-only effect, or another doubt; inactive = no such curve, though single readings can be large; an effect the other way counts as inactive or inconclusive. % is scaled to controls: 0 for no effect and ±100 for the full control effect.

For O=C(NCCN1CCN(C(=O)c2ccc(Br)cc2)CC1)c1ccc(Br)cc1 the results were PGK inhibitor -4%, KCNH2 WT inh -4, Pin1 inhibitor -8%, RGS4 inh -1%, GCN5L2 inh -1% and KCNH2 3.1 block -83*.
Screening O=C(NC1CCN(Cc2ccc3ccccc3c2)CC1)c1ccccc1 returned PGK inhibitor -10%, KCNH2 WT inh 1, Pin1 inhibitor -8%, RGS4 inh 7%, GCN5L2 inh 31% and KCNH2 3.1 block -79*.
`CC1(C)Cc2c(cnn2-c2ccc(F)cc2)C(NC(=O)c2ccoc2)C1` (configuration not stated) gave PGK inhibitor 5%, KCNH2 WT inh inconclusive, Pin1 inhibitor -3%, RGS4 inh -23%, GCN5L2 inh 1% and KCNH2 3.1 block -81*.
For CN(Cc1ccccc1)C(=O)COC(=O)/C=C/c1ccco1 the results were PGK inhibitor -25%, KCNH2 WT inh -45, Pin1 inhibitor -3%, RGS4 inh -21%, GCN5L2 inh inconclusive and KCNH2 3.1 block 3.
For COc1ccccc1N1CCN(C/C(C)=C/c2ccccc2)CC1 the results were PGK inhibitor -2%, KCNH2 WT inh 33, Pin1 inhibitor 4%, RGS4 inh -17%, GCN5L2 inh -2% and KCNH2 3.1 block -98*.
`Cc1cccc(Nc2n[nH]c(=S)s2)c1C` gave PGK inhibitor -2%, KCNH2 WT inh -10, Pin1 inhibitor -1%, RGS4 inh inconclusive, GCN5L2 inh 22µM* and KCNH2 3.1 block -18.
For Cc1ccc(C(=O)N2CCN(CCNC(=O)C(=O)Nc3ccc(Cl)cc3)CC2)cc1 the results were PGK inhibitor inactive, KCNH2 WT inh 9, Pin1 inhibitor 1%, RGS4 inh -14%, GCN5L2 inh -1% and KCNH2 3.1 block -87*.
For COCC(=O)Nc1ccc(Nc2ccccc2)cc1 the results were PGK inhibitor -6%, KCNH2 WT inh -3, Pin1 inhibitor 2%, RGS4 inh -21%, GCN5L2 inh -23% and KCNH2 3.1 block -2.
Cc1ccc2c(=O)cc(CSc3ncn[nH]3)[nH]c2c1C was read as PGK inhibitor -2%, Pin1 inhibitor 4%, RGS4 inh -35% and GCN5L2 inh -2%.
For O=C1OCCN1CCNCc1cn(-c2ccc(F)cc2)nc1-c1ccccc1Cl the results were PGK inhibitor -9%, KCNH2 WT inh -150*, Pin1 inhibitor -7%, RGS4 inh 11%, GCN5L2 inh 0% and KCNH2 3.1 block -7.
Screening Cc1ccccc1COc1ccc(/C=N/NC(=O)c2nnn(-c3nonc3N)c2CN2CCC(C)CC2)cc1 returned PGK inhibitor inactive, KCNH2 WT inh -5, Pin1 inhibitor 8%, RGS4 inh -8%[56.9 µM], GCN5L2 inh -13% and KCNH2 3.1 block inconclusive.
For CCOC(=O)c1c(-c2ccc(C)cc2)csc1NC(=O)c1cc(=O)c2ccc(C)cc2o1 the results were PGK inhibitor 1%, Pin1 inhibitor 1%, RGS4 inh 17% and GCN5L2 inh 0%.
For Cc1cc(CN2CCCC(CNC(=O)c3ccc(F)cc3)C2)cc(C)c1O (configuration not stated) the results were PGK inhibitor 7%, KCNH2 WT inh 40, Pin1 inhibitor 1%, RGS4 inh 8%, GCN5L2 inh -1% and KCNH2 3.1 block -2.
Screening Cc1cc(N/N=C/c2ccc(O)cc2)nc(NS(=O)(=O)c2ccccc2)n1 returned PGK inhibitor 25µM*, KCNH2 WT inh -5, Pin1 inhibitor inconclusive, RGS4 inh -7%, GCN5L2 inh -11% and KCNH2 3.1 block -11.
CC1=C(C(=O)Nc2cccnc2)C(c2ccncc2)n2nnnc2N1 (configuration not stated) was read as PGK inhibitor 1%, KCNH2 WT inh 12, Pin1 inhibitor 0%, RGS4 inh -2%, GCN5L2 inh -3% and KCNH2 3.1 block 22.
